# Compound activity deposited in PubChem BioAssay by Broad Institute.
# Many of the other results were omitted from the sample, so hits are more common in it than they were.
# NOMO-1 viab – STK33 inhibitor candidate reducing NOMO-1 cell viability; NOMO-1 AML viability, CellTiter-Glo luminescence, 72 h; inhibition, % (test concentration not listed); actives 7.5% (n = 37,000); AID 2330; in the data active means inhibition above about 80%; inconclusive means no clear call, values can overlap the other calls
# STK33 inh – human STK33 kinase inhibition; ADP-Glo luminescence, MBP substrate; inhibition, % at 12.5 µM; actives 0.44% (n = 27,000); AID 2322; in the data active means inhibition above about 20%; inconclusive means no clear call, values can overlap the other calls
# Target sequence (Q9BYT3 whole entry, looked up): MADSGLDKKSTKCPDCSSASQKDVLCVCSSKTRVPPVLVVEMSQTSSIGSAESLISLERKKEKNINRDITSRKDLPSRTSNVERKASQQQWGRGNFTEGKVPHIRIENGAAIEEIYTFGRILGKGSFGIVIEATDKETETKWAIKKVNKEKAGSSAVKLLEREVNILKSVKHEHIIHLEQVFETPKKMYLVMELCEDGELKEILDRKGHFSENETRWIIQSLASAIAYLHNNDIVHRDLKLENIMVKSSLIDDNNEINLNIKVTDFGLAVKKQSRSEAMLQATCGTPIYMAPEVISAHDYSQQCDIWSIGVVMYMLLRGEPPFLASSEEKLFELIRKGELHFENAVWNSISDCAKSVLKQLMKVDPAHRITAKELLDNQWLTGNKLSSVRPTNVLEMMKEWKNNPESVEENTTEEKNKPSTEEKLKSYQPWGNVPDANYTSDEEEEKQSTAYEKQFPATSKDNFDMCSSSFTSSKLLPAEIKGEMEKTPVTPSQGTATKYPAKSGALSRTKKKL
# mut p53 react – restores mutant p53 pathway signaling in SW480 cells; SW480 PUMA-promoter luciferase, p53 mutant reactivation; activation, % at 9.98 µM; actives 1.5% (n = 28,000); in the data active means activation above about 52%; inconclusive means no clear call, values can overlap the other calls
# MITF inhib – blocks MITF activity; TRPM1 promoter luciferase, luminescence, 24 h; inhibition, % (test concentration not listed); actives 0.28% (n = 37,000); AID 2240; in the data active means inhibition above about 85%; inconclusive means no clear call, values can overlap the other calls; inactive means below about 68%;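 further: human melanocyte line stably carrying TRPM1 promoter luciferase reporter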
# * hit, by the source's call; u = inconclusive; x = not tested or not shown.
SMILES,NOMO-1 viab,STK33 inh,mut p53 react,MITF inhib
O=c1c2ccccc2nc(-c2ccco2)n1CCN1CCOCC1,0.7,1.1,4.3,-8.1
C[C@H](CO)N1C[C@H](C)[C@H](CN(C)Cc2ccc(Oc3ccccc3)cc2)Oc2ccc(NC(=O)Nc3ccc(C(F)(F)F)cc3)cc2CC1=O,119.3*,-3.9,x,5.8
Cc1ccc(S(=O)(=O)Nc2ccc3c(c2)CC(=O)N([C@@H](C)CO)C[C@H](C)[C@@H](CN(C)Cc2ccc(Cl)c(Cl)c2)O3)cc1,128.3*,10.1,1.9,25.5
CSC1=NC2(CCCCC2)NC2=C1CCCC2,20.5,x,x,-10.1
CN1C(=O)c2ccccc2-n2c(nc3ccccc3c2=O)[C@@]12O[C@H]2c1ccccc1,104.2*,-1.7,-35.1,-0.3
Cc1ccc(C)c(NC(=O)C(C)n2nc(C)c([N+](=O)[O-])c2C)c1 (configuration not stated),25.2,-0.6,6.9,1.0
O=C(NCCNc1ccc(C(F)(F)F)cc1[N+](=O)[O-])c1ccc(F)cc1,18.4,-3.0,21.2,0.4
O=C1NN=C(c2ccccc2)/C1=C1\OC(c2ccccc2)=CS1,138.8*,x,x,36.8
CC(=O)c1ccc(NC(=O)CSc2nc(C)cc(C)c2C#N)cc1,23.6,-1.9,140.1*,-92.7
Fc1ccc(N(Cc2nc3ccccc3[nH]2)Cc2nc3ccccc3[nH]2)cc1,99.7*,1.3,-1.4,2.1
COc1ccc(/C=C/c2cc(OC)cc3c2CCC(C)(C)O3)cc1,44.2,-1.8,14.4,-13.8
COc1cc(NC(=O)CN(C)S(=O)(=O)c2ccc3ccccc3c2)cc(OC)c1,7.5,2.0,23.8,10.8
Cn1c(SCC(=O)Nc2ccc(F)cc2)nnc1-c1ccc([N+](=O)[O-])cc1,1.3,26.5*,-1.2,-1.9
COc1cc(O)c2c(c1C)C(C)C(O)(CO)OC2=O (configuration not stated),-0.8,-0.7,16.5,0.7
CCCCCCCCCC(O)CC(O)CC(O)CC1CC=CC(=O)O1 (configuration not stated),114.8*,-1.9,-2.3,-26.4
O=C(CCOc1ccccc1)Nc1nc2c(ccc3ccccc32)s1,x,x,3.6,x
O=C(CCN1C(=O)C2C3c4ccccc4C(c4ccccc43)C2C1=O)Oc1cccc2cccnc12 (configuration not stated),118.0*,-1.4,0.1,-0.3
O=C(COc1ccccc1O)N1CCCC1,-16.7,x,x,-20.4
C[C@H](CO)N1C[C@H](C)[C@H](CN(C)Cc2ccc(C(=O)Nc3ccccc3N)cc2)Oc2ccc(NC(=O)Cc3cn(C)c4ccccc34)cc2C1=O,102.3*,x,x,44.7
O=C(CSc1nnc(-c2ccc(Br)cc2)o1)Nc1cccc(C(=O)O)c1,9.2,-1.8,-85.4,82.7
O=c1cc(-c2ccccc2)nc2nc(NCc3cccc([N+](=O)[O-])c3)[nH]n12,24.7,5.0,-4.3,-18.6
CS(=O)(=O)N(CC(=O)Nc1ccc(Oc2ccccc2)cc1)c1cc(Cl)c(Cl)cc1Cl,118.2*,2.0,-10.8,54.9
CS(=O)(=O)N(CC(=O)Nc1ccc(C(F)(F)F)cc1)c1ccc(Oc2ccccc2)cc1,109.0*,-1.8,-0.3,-47.4
O=C(NC(=S)c1c(-c2ccccc2)cc2ccccn12)c1ccccc1,x,x,37.1,x
C=CCn1c(=S)sc2c(Sc3nnc(-c4ccco4)o3)ncnc21,115.5*,x,x,66.8
SMILES,NOMO-1 viab,STK33 inh,mut p53 react,MITF inhib
CCc1ccc(OCC(=O)Nc2cc(OC)ccc2OC)c(Br)c1,-7.1,-5.3,58.0*,-57.4
C[C@H](CO)N1C[C@H](C)[C@H](CN(C)CC2CCCCC2)Oc2ccc(NS(=O)(=O)c3ccccc3)cc2CC1=O,28.9,-0.3,x,-11.0
Nc1ccc(C(=O)CC2(O)C(=O)Nc3ccc(F)cc32)cc1 (configuration not stated),22.2,-0.3,34.0,-52.4
C=C(C)C(=O)O[C@H]1[C@H]2C(=C)C(=O)O[C@@H]2C[C@@H](C)[C@@H]2O[C@@H]2C(=O)[C@](C)(O)[C@@H]1OC(=O)C(=C)C,119.1*,-1.4,x,41.0
Cc1ccc(S(=O)(=O)Nc2ccc3c(c2)C(=O)N([C@H](C)CO)C[C@H](C)[C@@H](CN(C)Cc2ccc(C(F)(F)F)cc2)OCCCC[C@@H](C)O3)cc1,112.1*,2.4,x,46.7
Cc1ccc(-c2nc(SCC(=O)Nc3cc(C)c(C)cc3Br)n[nH]2)cc1,12.2,0.6,4.2,-4.6
C[C@H]1CN([C@@H](C)CO)C(=O)c2cc(NC(=O)CCCCCC(=O)Nc3ccccc3N)ccc2O[C@H]1CN(C)Cc1ccc(Cl)c(Cl)c1,111.1*,x,x,36.9
CCc1cccc2c(C(C(=O)c3ccccc3)c3c[nH]c4c(CC)cccc34)c[nH]c12,110.6*,x,x,43.9
CCC(=O)N1CCc2cc(S(=O)(=O)NC(CC(C)C)C(=O)NC3CCCC3)ccc21 (configuration not stated),x,x,-12.8,x
C[C@H]1CN([C@@H](C)CO)C(=O)Cc2cc(NS(=O)(=O)c3ccccc3)ccc2O[C@H]1CN(C)Cc1ccc(Oc2ccccc2)cc1,70.4,2.8,x,26.6
Cc1sc(NC(=O)Cn2nc(C(F)(F)F)cc2C)c(C(N)=O)c1C,118.2*,x,x,-2.6
COc1ccc(C(=O)NCC(=O)Nc2ccc(C)c(Cl)c2)cc1,-3.8,-0.1,16.8,-78.5
C[C@@H]1CN([C@H](C)CO)C(=O)Cc2cc(NC(=O)Nc3ccc(C(F)(F)F)cc3)ccc2O[C@@H]1CN(C)Cc1ccncc1,u,-0.9,-42.3,20.5
CC(=O)OC(C[C@@]1(C)[C@H](C)[C@H](OC(C)=O)C[C@@]23COC(=O)C2=CCC[C@@H]31)c1ccoc1 (some centres not stated),x,-5.6,x,x
CCn1c(SCC(=O)Nc2ccc(Br)cc2F)nnc1-c1ccccc1Cl,3.6,6.3,-9.4,18.6
C[C@H](CO)N1C[C@H](C)[C@H](CN(C)Cc2ccc(Cl)c(Cl)c2)Oc2c(NC(=O)Nc3ccc(F)cc3)cccc2C1=O,98.9*,x,x,37.2
CCCSc1ccc2nc(NC(=O)OC)[nH]c2c1,117.7*,2.2,-34.2,5.9
C[C@@H]1CCCCO[C@@H](CN(C)CC2CCCCC2)[C@@H](C)CN([C@H](C)CO)C(=O)c2cc(NC(=O)Nc3cccc4ccccc34)ccc2O1,112.3*,3.6,x,-19.7
N#Cc1cc2c(OCC(O)CN3CCN(C(c4ccccc4)c4ccccc4)CC3)cccc2[nH]1 (configuration not stated),116.2*,-7.5,-59.7,99.3*
Cc1nnc(SCc2nc(N)nc(Nc3ccc4ccccc4c3)n2)s1,40.0,3.3,96.7*,-98.7
N#Cc1ccccc1OCCCn1cnc2ccccc21,12.6,-2.0,u,-28.5
O=C1c2cccc3cccc(c23)C(=O)N1CCCSc1ncn[nH]1,31.0,2.2,44.6,-3.2
Cc1cc(C(=O)Nc2cccc3c2O[C@@H](CN(C)Cc2ccc(Oc4ccccc4)cc2)[C@H](C)CN([C@H](C)CO)C3=O)n(C)n1,89.3*,x,x,42.1
CSc1ccc(/C=N/n2nnnc2Nc2ccccc2)cc1,94.9*,x,x,4.4
C[C@H]1CN([C@@H](C)CO)C(=O)Cc2cc(NC(=O)c3ccncc3)ccc2O[C@H]1CN(C)Cc1ccc(-c2ccccc2)cc1,89.1*,0.1,x,33.1
CC(C)CC(NS(=O)(=O)c1ccc(C(C)(C)C)cc1)C(=O)O (configuration not stated),10.4,-0.9,-10.9,-4.2
